Data published in PubChem BioAssay (EPA / NIEHS).
Where a structure was tested more than once in an assay, its records may differ in their call. Calls of active or inactive are those of the source. How the source made its calls: active means hit-call score of the fitted dose curve at least 0.9, where 1 is the maximum; inactive means score below 0.9.

Tests used:
[1] = read-out: Vascular cell adhesion molecule 1 (VCAM1), VCAM1 (gene 7412); test: BSK_CASM3C_VCAM1: BioMAP Diversity Plus: CASM3C Assay for Vascular cell adhesion molecule 1 (VCAM1) Biomarker Activity (AID 2283055); settings: primary human coronary artery smooth muscle cells; actives raise or lower the signal;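 further: VCAM-1 protein level quantified by ELISA on the cells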
[2] = read-out: Collagen III, COL3A1 (gene 1281); test: BSK_hDFCGF_CollagenIII: BioMAP Diversity Plus: hDFCGF Assay for Collagen III Biomarker Activity (AID 2283056); settings: primary human foreskin fibroblasts; actives raise or lower the signal
Outline: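 ELISA read-out of collagen III from human skin fibroblast cultures sampled 24 h post-dosing. Values were derived by bidirectional fitting relative to the DMSO vehicle control.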

[3] = read-out: Epidermal growth factor receptor (EGFR), EGFR (gene 1956); test: BSK_hDFCGF_EGFR: BioMAP Diversity Plus: hDFCGF Assay for Epidermal growth factor receptor (EGFR) Biomarker Activity (AID 2283057); settings: primary human foreskin fibroblasts; actives raise or lower the signal
Outline: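 Primary human foreskin fibroblasts were exposed to compound for 24 h, after which cell-surface EGFR was quantified by ELISA. Activity was fitted bidirectionally against the DMSO negative control as baseline.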

[4] = read-out: Interleukin-8 (IL8), CXCL8 (gene 3576); test: BSK_hDFCGF_IL8: BioMAP Diversity Plus: hDFCGF Assay for Interleukin-8 (IL8) Biomarker Activity (AID 2283058); settings: primary human foreskin fibroblasts; actives raise or lower the signal
Outline: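 Cells used are human skin primary fibroblasts. Chemical is added, cultures run 24 h, then IL-8 is quantified by ELISA, and gain or loss versus DMSO control is fitted in both directions.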

[5] = BSK_hDFCGF_Proliferation: Cell Proliferation Assessment in the BioMAP Diversity Plus: hDFCGF Assay (AID 2283059); settings: primary human foreskin fibroblasts;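 further: curves fitted for both rise and fall of signal versus DMSO baseline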
Outline: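 Steps: dose primary human dermal fibroblasts (foreskin); […] fix in 10% TCA; stain with 0.1% SRB; read 560 nm; fit gain or loss of signal against DMSO.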

[6] = read-out: Macrophage colony-stimulating factor (MCSF), CSF1 (gene 1435); test: BSK_hDFCGF_MCSF: BioMAP Diversity Plus: hDFCGF Assay for Macrophage colony-stimulating factor (MCSF) Biomarker Activity (AID 2283060); settings: primary human foreskin fibroblasts; actives raise or lower the signal
Outline: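 Primary human foreskin fibroblasts dosed with chemical; 24 h later, M-CSF quantified by ELISA; curves fitted in both directions vs DMSO negative control.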

[7] = BSK_hDFCGF_SRB: Viability Assessment in the BioMAP Diversity Plus: hDFCGF Assay (AID 2283061); settings: primary human foreskin fibroblasts;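 further: cells exposed to compound for 24 h before the read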
Outline: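 Readout is SRB absorbance at 560 nm, reflecting total protein in parallel cultures of human foreskin fibroblasts harvested 24 h after chemical dosing. Activity was fitted bidirectionally relative to DMSO.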

[8] = read-out: TIMP metallopeptidase inhibitor 1 (TIMP1), TIMP1 (gene 7076); test: BSK_hDFCGF_TIMP1: BioMAP Diversity Plus: hDFCGF Assay for TIMP metallopeptidase inhibitor 1 (TIMP1) Biomarker Activity (AID 2283062); settings: primary human foreskin fibroblasts; actives raise or lower the signal
Outline: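 Human skin fibroblasts (primary), hDFCGF system; compound exposure 24 h; TIMP-1 by ELISA; bidirectional fit vs DMSO negative control; overt cytotoxicity by SRB in parallel wells.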

[9] = read-out: Monokine induced gamma interferon (MIG), CXCL9 (gene 4283); test: BSK_hDFCGF_MIG: BioMAP Diversity Plus: hDFCGF Assay for Monokine induced gamma interferon (MIG) Biomarker Activity (AID 2283063); settings: primary human foreskin fibroblasts; actives raise or lower the signal
Outline: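 Chemicals were added to primary human foreskin fibroblast cultures, which were sampled 24 h later. MIG levels were then quantified by ELISA and responses fitted in both directions relative to DMSO.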

[10] = read-out: Matrix Metallopeptidase 1 (MMP1), MMP1 (gene 4312); test: BSK_hDFCGF_MMP1: BioMAP Diversity Plus: hDFCGF Assay for Matrix Metallopeptidase 1 (MMP1) Biomarker Activity (AID 2283064); settings: primary human foreskin fibroblasts; actives raise or lower the signal
Outline: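 Primary human foreskin fibroblasts in the hDFCGF system were dosed with test chemical, and MMP1 was measured by ELISA 24 h later. Values come from bidirectional curve fitting against the DMSO baseline.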

[11] = read-out: Vascular cell adhesion molecule 1 (VCAM1), VCAM1 (gene 7412); test: BSK_hDFCGF_VCAM1: BioMAP Diversity Plus: hDFCGF Assay for Vascular cell adhesion molecule 1 (VCAM1) Biomarker Activity (AID 2283065); settings: primary human foreskin fibroblasts; actives raise or lower the signal;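 on AC50: VCAM-1 protein level quantified by ELISA after 24 h chemical exposure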
Outline: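 Human foreskin fibroblast primary cells, chemical exposure 24 h; VCAM-1 by ELISA; bidirectional fit, DMSO = negative control/baseline.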

[12] = read-out: Plasminogen activator inhibitor-1 (PAI1), SERPINE1 (gene 5054); test: BSK_hDFCGF_PAI1: BioMAP Diversity Plus: hDFCGF Assay for Plasminogen activator inhibitor-1 (PAI1) Biomarker Activity (AID 2283066); settings: primary human foreskin fibroblasts; actives raise or lower the signal
Outline: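 Human foreskin fibroblasts in the hDFCGF system were dosed with compound for 24 h; PAI-1 was quantified by ELISA. Bidirectional curve fitting used DMSO as negative control and baseline.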

[13] = read-out: Intercellular Adhesion Molecule 1 (ICAM1), ICAM1 (gene 3383); test: BSK_KF3CT_ICAM1: BioMAP Diversity Plus: KF3CT Assay for Intercellular Adhesion Molecule 1 (ICAM1) Biomarker Activity (AID 2283067); settings: primary human keratinocytes with fibroblasts; actives raise or lower the signal
Outline: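 ICAM-1 levels are measured by ELISA 24 h after dosing a primary human co-culture of keratinocytes and foreskin fibroblasts. Activity in either direction is fitted relative to DMSO vehicle.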

[14] = read-out: Interferon-gamma inducible Protein 10 (IP10), CXCL10 (gene 3627); test: BSK_KF3CT_IP10: BioMAP Diversity Plus: KF3CT Assay for Interferon-gamma inducible Protein 10 (IP10) Biomarker Activity (AID 2283068); settings: primary human keratinocytes with fibroblasts; actives raise or lower the signal
Outline: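 KF3CT co-culture (keratinocytes + foreskin fibroblasts), 24 h compound, IP-10 by ELISA; bidirectional fit vs DMSO baseline.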

[15] = BSK_KF3CT_SRB: Viability Assessment in the BioMAP Diversity Plus: KF3CT Assay (AID 2283069); settings: primary human keratinocytes with fibroblasts;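 further: total protein by sulforhodamine B staining as a cytotoxicity measure; read 24 h after compound addition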
Outline: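 Human primary keratinocyte plus foreskin fibroblast co-culture exposed to chemicals for 24 h. Total protein measured by 0.1% sulforhodamine B staining after 10% TCA fixation, read at 560 nm; bidirectional fitting versus DMSO baseline.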

[16] = read-out: Interleukin-1 alpha (IL1a), IL1A (gene 3552); test: BSK_KF3CT_IL1a: BioMAP Diversity Plus: KF3CT Assay for Interleukin-1 alpha (IL1a) Biomarker Activity (AID 2283070); settings: primary human keratinocytes with fibroblasts; actives raise or lower the signal
Outline: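 Human keratinocyte plus foreskin fibroblast primary co-culture, sampled 24 h after chemical dosing. IL-1a measured by ELISA; responses fitted bidirectionally against DMSO baseline (negative control), so gain or loss of signal both count.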

[17] = read-out: TIMP metallopeptidase inhibitor 2 (TIMP2), TIMP2 (gene 7077); test: BSK_KF3CT_TIMP2: BioMAP Diversity Plus: KF3CT Assay for TIMP metallopeptidase inhibitor 2 (TIMP2) Biomarker Activity (AID 2283071); settings: primary human keratinocytes with fibroblasts; actives raise or lower the signal
Outline: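 Human primary keratinocyte/foreskin fibroblast co-culture dosed with chemical and sampled at 24 h. TIMP-2 levels quantified by ELISA; bidirectional fitting against DMSO negative control as baseline.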

[18] = read-out: Transforming growth factor beta 1 (TGFb1), TGFB1 (gene 7040); test: BSK_KF3CT_TGFb1: BioMAP Diversity Plus: KF3CT Assay for Transforming growth factor beta 1 (TGFb1) Biomarker Activity (AID 2283072); settings: primary human keratinocytes with fibroblasts; actives raise or lower the signal
Outline: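 Human keratinocyte plus foreskin fibroblast primary co-culture, dosed with chemical for 24 h. TGF-b1 quantified by ELISA. Activity fitted bidirectionally against DMSO negative control as baseline.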

[19] = read-out: C-C motif chemokine 2 (Homo sapiens) (UniProt P13500); test: BSK_KF3CT_MCP1: BioMAP Diversity Plus: KF3CT Assay for Monocyte Chemoattractant Protein 1 (MCP1/CCL2) Biomarker Activity (AID 2283073); settings: primary human keratinocytes with fibroblasts; actives raise or lower the signal
Outline: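 ELISA readout of MCP-1 after 24 h chemical dosing of a human skin primary co-culture of keratinocytes and foreskin fibroblasts. Activity was fitted in both directions against DMSO.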

[20] = read-out: Matrix Metallopeptidase 9 (MMP9), MMP9 (gene 4318); test: BSK_KF3CT_MMP9: BioMAP Diversity Plus: KF3CT Assay for Matrix Metallopeptidase 9 (MMP9) Biomarker Activity (AID 2283074); settings: primary human keratinocytes with fibroblasts; actives raise or lower the signal;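 on AC50: MMP9 protein level quantified by ELISA in the co-culture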
Outline: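 Keratinocyte plus foreskin fibroblast human primary skin co-culture was dosed with chemical and MMP-9 was quantified by ELISA 24 h later. Bidirectional curve fitting used DMSO as negative control and activity baseline.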

CCOP(=S)(OCC)SCS(=O)(=O)C(C)(C)C
outcome [1]: inactive | outcome [2]: inactive | outcome [3]: inactive | outcome [4]: inactive | outcome [5]: inactive | outcome [6]: inactive | outcome [7]: inactive | outcome [8]: inactive | outcome [9]: inactive | outcome [10]: inactive | outcome [11]: inactive | outcome [12]: inactive | outcome [13]: inactive | outcome [14]: inactive | outcome [15]: inactive | outcome [16]: inactive | outcome [17]: inactive | outcome [18]: inactive | outcome [19]: inactive | outcome [20]: inactive

CCOC(=O)CC(=O)CCl
AC50 [1]: 20 µM (active) | outcome [2]: inactive | outcome [3]: inactive | outcome [4]: inactive | AC50 [5]: 19 µM (active) | AC50 [6]: 20 µM (active) | outcome [7]: inactive | outcome [8]: inactive | AC50 [9]: 20 µM (active) | outcome [10]: inactive | AC50 [11]: 20 µM (active) | outcome [12]: inactive | outcome [13]: inactive | outcome [14]: inactive | outcome [15]: inactive | AC50 [16]: 6.58 µM (active) | outcome [17]: inactive | outcome [18]: inactive | outcome [19]: inactive | outcome [20]: inactive

Oc1c(Cl)cc(Cl)cc1Cl
outcome [1]: inactive | outcome [2]: inactive | outcome [3]: inactive | outcome [4]: inactive | outcome [5]: inactive | outcome [6]: inactive | outcome [7]: inactive | outcome [8]: inactive | outcome [9]: inactive | outcome [10]: inactive | outcome [11]: inactive | outcome [12]: inactive | outcome [13]: inactive | outcome [15]: inactive | outcome [16]: inactive | outcome [17]: inactive | outcome [18]: inactive | outcome [19]: inactive | outcome [20]: inactive

CC1(C)[C@H](C(=O)O[C@H](C#N)c2cccc(Oc3ccccc3)c2)[C@@H]1/C=C(\Cl)C(F)(F)F
outcome [1]: inactive | AC50 [2]: 9.08 µM (active) | outcome [2]: inactive | outcome [3]: inactive | outcome [4]: inactive | AC50 [5]: 7.37 µM (active) | outcome [5]: inactive | outcome [6]: inactive | outcome [7]: inactive | outcome [8]: inactive | outcome [9]: inactive | AC50 [10]: 0.0141 µM (active) | outcome [10]: inactive | outcome [11]: inactive | outcome [12]: inactive | outcome [13]: inactive | outcome [15]: inactive | outcome [16]: inactive | AC50 [17]: 0.525 µM (active) | outcome [17]: inactive | outcome [18]: inactive | outcome [19]: inactive | AC50 [20]: 0.357 µM (active)

OC(Cc1ccccc1Cl)(Cn1[nH]cnc1=S)C1(Cl)CC1 (configuration not stated)
AC50 [1]: 36.3 µM (active) | AC50 [2]: 9.86 µM (active) | outcome [3]: inactive | outcome [4]: inactive | AC50 [5]: 35.2 µM (active) | AC50 [6]: 15 µM (active) | outcome [7]: inactive | outcome [8]: inactive | AC50 [9]: 33.3 µM (active) | outcome [10]: inactive | AC50 [11]: 17.8 µM (active) | outcome [12]: inactive | outcome [13]: inactive | outcome [14]: inactive | outcome [15]: inactive | outcome [16]: inactive | AC50 [17]: 11.1 µM (active) | AC50 [18]: 16.9 µM (active) | outcome [19]: inactive | outcome [20]: inactive

COc1ccccc1N
outcome [1]: inactive | outcome [2]: inactive | outcome [3]: inactive | outcome [4]: inactive | outcome [5]: inactive | outcome [6]: inactive | outcome [7]: inactive | outcome [8]: inactive | outcome [9]: inactive | outcome [10]: inactive | outcome [11]: inactive | outcome [12]: inactive | outcome [13]: inactive | outcome [14]: inactive | outcome [15]: inactive | outcome [16]: inactive | outcome [17]: inactive | outcome [18]: inactive | outcome [19]: inactive | outcome [20]: inactive
